Experimental data taken from PubChem BioAssay (Tox21).
Active and inactive are the calls of the source. The call rests on the fitted dose curve; in most records, active means well fitted curve in the direction sought with a large enough effect in the repeat runs; inconclusive means weak or mixed curves; inactive means flat fitted curve, though single readings scatter.
On the % scale 0 is the no-effect control and ±100 the full control effect.

Test: qHTS assay to test for compound auto fluorescence at 590 nm (red) in HepG2 cell free culture (AID 720684)
Conditions: cell-free medium autofluorescence, red 540/590 nm; series mostly up to 91.3 µM; fluorescence, % of Rose Bengal: at the top concentration
Excerpt: U.S. Tox21 Program National Center for Advancing Translational Sciences [NCATS] NIH Chemical Genomics Center [NCGC] U.S. Environmental Protection Agency [EPA] National Institutes of Environmental Health Sciences [NIEHS] National Toxicology Program [NTP] U.S. Food and Drug Administration [FDA] Tox21 Assay Overview: Compound auto fluorescence often interferes with screening of the compound library against various biological targets and signaling pathways. Some of these compounds may have fluorophoric properties. Such properties may interfere with the assay outputs resulting in false positives and/or negatives. To decrease such complications and ensure the compound activities are relevant in terms of biological response, the Tox21 10K compound library was screened for auto fluorescence. From the fluorophores used as reporter signals in our screening assays, the auto fluorescence equivalencies of compounds against three fluorophores have been evaluated: Triamterene, Fluorescein and Rose Bengal sodium for blue, green and red fluorescence, respectively. The fluorescence intensities were measured using Excitation/Emission wavelengths at 405/460nm, 485/535nm and 540/590nm for blue, green and red labels, respectively. This assay includes the red fluorescence data.
Tox21 Assay Protocol Summary: 5 uL of culture medium (MEM containing 10% FBS) per well was dispensed into black wall/clear bottom 1536-well plates using a Multidrop Combi Dispenser (ThermoFisher Scientific, Waltham, MA). After 23 nL compound or DMSO vehicle was transferred into assay plate by a pintool work station (Kalypsys, San Diego, CA), fluorescence intensities in the assay plates were measured by an Envision (PerkinElmer, Shelton, CT) plate reader using three labels for measuring blue, green and red fluorescence at […] 460, 535 and 590nm respectively.
For `c1cc(N(CC2CO2)CC2CO2)ccc1Cc1ccc(N(CC2CO2)CC2CO2)cc1` (stereo not given), the “fluorescence, % of Rose Bengal” value was -0.485% (inactive). In the case of `CO[C@]1(NC(=O)CSC(F)F)C(=O)N2C(C(=O)O)=C(CSc3nnnn3CCO)CO[C@H]21`, the “fluorescence, % of Rose Bengal” value is reported as -0.185% [at 46 µM] (inactive). In the case of `CC(CO)CO`, the “fluorescence, % of Rose Bengal” value is reported as -0.438% [at 95.7 µM] (inactive). For `CC(=O)N/N=C/c1ccc([N+](=O)[O-])o1`, the “fluorescence, % of Rose Bengal” value was 0.0616% [at 46 µM] (inactive). In the case of `CC(=O)c1ccc([N+](=O)[O-])cc1`, the “fluorescence, % of Rose Bengal” value is reported as 0.32% (inactive). In the case of `CC1(C)O[C@@H]2C[C@H]3[C@@H]4C[C@H](F)C5=CC(=O)C=C[C@]5(C)[C@H]4[C@@H](O)C[C@]3(C)[C@]2(C(=O)CO)O1`, the fluorescence, % of Rose Bengal is reported as -0.32% [at 18.6 µM] (inactive). For `COC(=O)CS`, the “fluorescence, % of Rose Bengal” value was -0.0025% (inactive). For `CCC(C)COC(=O)CC(C)C` (stereo not given), the “fluorescence, % of Rose Bengal” value was -0.0813% (inactive). For `O=C1CCCCCCCCCCOCCCCO1`, the “fluorescence, % of Rose Bengal” value was 0.0187% (inactive). In the case of `CN(C(=O)CN(CCO)CC(=O)N(C)C(C)(C)Cc1ccccc1)C(C)(C)Cc1ccccc1`, the fluorescence, % of Rose Bengal is reported as 0.844% [at 18.6 µM] (inactive). For `C=COCC(C)C`, the “fluorescence, % of Rose Bengal” value was -0.053% [at 95.7 µM] (inactive). For `O=C1c2ccccc2C(=O)c2c(O)c(O)cc(O)c21`, the “fluorescence, % of Rose Bengal” value was 4.6% (inactive). With `O=C1Cc2ccccc2N1c1c(Cl)cccc1Cl` the “fluorescence, % of Rose Bengal” value was -0.186% (inactive). In the case of `CC(=O)Nc1cc(S(=O)(=O)O)cc2cc(S(=O)(=O)O)c(N=Nc3ccccc3)c(O)c12`, the “fluorescence, % of Rose Bengal” value is reported as 0.102% (inactive). With `CN1C(C(=O)Nc2ccccn2)=C(O)c2sccc2S1(=O)=O` the fluorescence, % of Rose Bengal was -0.0396% [at 18.6 µM] (inactive). For `CCC(OCCCOC)OC(C)=O` (stereo not given), the “fluorescence, % of Rose Bengal” value was 0.0385% [at 95.7 µM] (inactive). In the case of `CCOC(=O)OC(C)OC(=O)[C@@H]1N2C(=O)[C@@H](NC(=O)[C@H](N)c3ccccc3)[C@H]2SC1(C)C` (stereo not given in full), the fluorescence, % of Rose Bengal is reported as 0.701% [at 18.6 µM] (inactive). With `Cc1ccccc1N=C(N)Nc1ccccc1C` the “fluorescence, % of Rose Bengal” value was -0.123% (inactive). In the case of `CN1C[C@H](C(=O)N[C@]2(C)O[C@@]3(O)[C@@H]4CCCN4C(=O)[C@H](Cc4ccccc4)N3C2=O)C[C@@H]2c3cccc4[nH]cc(c34)C[C@H]21`, the “fluorescence, % of Rose Bengal” value is reported as 0.0498% [at 46 µM] (inactive). In the case of `CC(CCC(=O)O)C(=O)O` (stereo not given), the “fluorescence, % of Rose Bengal” value is reported as 0.19% (inactive). In the case of `CC(C)C(O)(c1ccc(OC(F)(F)F)cc1)c1cncnc1` (stereo not given), the “fluorescence, % of Rose Bengal” value is reported as -0.008% (inactive). For `CC/C=C1/OC(=O)c2ccccc21`, the “fluorescence, % of Rose Bengal” value was 0.222% (inactive). In the case of `C[C@]1(Cn2ccnn2)[C@H](C(=O)O)N2C(=O)C[C@H]2S1(=O)=O`, the “fluorescence, % of Rose Bengal” value is reported as -0.329% [at 46 µM] (inactive). With `CC(C)C[C@H](NC(=O)[C@H](CCc1ccccc1)NC(=O)CN1CCOCC1)C(=O)N[C@@H](Cc1ccccc1)C(=O)N[C@@H](CC(C)C)C(=O)[C@@]1(C)CO1` the “fluorescence, % of Rose Bengal” value was 0.21% [at 46 µM] (inactive). In the case of `CCOC(=O)[C@H](CCc1ccccc1)N[C@@H](C)C(=O)N(CC(=O)O)C1Cc2ccccc2C1`, the “fluorescence, % of Rose Bengal” value is reported as 0.0938% [at 46 µM] (inactive). With `CN(C)CCC=C1c2ccccc2C=Cc2ccccc21` the “fluorescence, % of Rose Bengal” value was -0.346% [at 46 µM] (inactive). In the case of `COc1ncnc(NS(=O)(=O)c2ccc(N)cc2)c1OC`, the “fluorescence, % of Rose Bengal” value is reported as -0.0124% [at 46 µM] (inactive). With `CC(=O)OCC(=O)NCCCOc1cccc(CN2CCCCC2)c1` the outcome was “inactive”. With `CCn1cc(C(=O)O)c(=O)c2cc(F)c(N3CCNCC3)cc21` the outcome was “inactive”. In the case of `COc1ccccc1N1CCN(CC(O)COc2cccc3ccccc23)CC1` (stereo not given), the “fluorescence, % of Rose Bengal” value is reported as -0.0026% [at 46 µM] (inactive). For `FC(F)(F)c1ccccc1Cl`, the “fluorescence, % of Rose Bengal” value was -0.077% [at 95.7 µM] (inactive). With `CN1CCCN=C1COC(=O)C(O)(c1ccccc1)C1CCCCC1` (stereo not given) the “fluorescence, % of Rose Bengal” value was 0.0101% [at 46 µM] (inactive). In the case of `CC[N+](CC)(CCNC(=O)C(=O)NCC[N+](CC)(CC)Cc1ccccc1Cl)Cc1ccccc1Cl`, the “fluorescence, % of Rose Bengal” value is reported as -0.0594% [at 46 µM] (inactive). With `CCCCN1CCCC1C(=O)Nc1c(C)cc(C)cc1C` (stereo not given) the “fluorescence, % of Rose Bengal” value was 0.0342% [at 46 µM] (inactive). For `CC(=O)OCCN(CCOC(C)=O)c1ccc(N=Nc2ccc([N+](=O)[O-])cc2C#N)cc1`, the “fluorescence, % of Rose Bengal” value was -0.0248% (inactive). With `CCC1(CO)COCOC1` the “fluorescence, % of Rose Bengal” value was -0.0422% (inactive). With `C[C@H]1c2cccc(O)c2C(O)=C2C(=O)[C@]3(O)C(O)=C(C(N)=O)C(=O)[C@@H](N(C)C)[C@@H]3[C@@H](O)[C@@H]21` the “fluorescence, % of Rose Bengal” value was 0.0233% [at 46 µM] (inactive). For `O=C(CCc1ccc(O)cc1)c1c(O)cc(O)cc1O`, the “fluorescence, % of Rose Bengal” value was -0.0055% [at 95.7 µM] (inactive). With `CN1CC(=O)N2[C@H](c3ccc4c(c3)OCO4)c3[nH]c4ccccc4c3C[C@@H]2C1=O` the “fluorescence, % of Rose Bengal” value was 0.048% [at 46 µM] (inactive). In the case of `CCCCCCNC(=O)n1cc(F)c(=O)[nH]c1=O`, the “fluorescence, % of Rose Bengal” value is reported as -0.481% [at 46 µM] (inactive).
